Data: PubChem BioAssay (Tox21)
Results filed as inconclusive are left out. The source made the active and inactive calls. Calls follow the shape of the full dose curve.

What was measured:
[1] = target: Acetylcholinesterase (Homo sapiens) (UniProt P22303); assay: Acetylcholinesterase (AChE) small molecule antagonists: colormetric cell-based qHTS assay (AID 1347395); also: nearly all actives have a fitted effect of over 30% in size
How it was run: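 SH-SY5Y cells attached overnight, exposed to compound 30 min at 37 C, then given DTNB/acetylthiocholine; after 90 min at 37 C, colorimetric thiocholine read gives cellular AChE activity.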

[2] = target: Acetylcholinesterase (Homo sapiens) (UniProt P22303); assay: Acetylcholinesterase (AChE) small molecule antagonists: enzyme-based qHTS assay (AID 1347397); details: Potency: AChE enzyme activity inhibition; outcome: AChE enzyme activity inhibition; also: nearly all actives have a fitted effect of over 55% in size
How it was run: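 In this quantitative HTS, compounds from the Tox21 10K collection were preincubated 30 min at ambient temperature with recombinant human AChE dispensed at 50 mU/mL. Hydrolysis of acetylthiocholine was then followed for 10 min by DTNB colour development.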

[3] = target: Acetylcholinesterase (Homo sapiens) (UniProt P22303); assay: Acetylcholinesterase (AChE) small molecule antagonists: fluorescence cell-based qHTS assay (AID 1347398); details: Potency: AChE activity; outcome: AChE activity; also: nearly all actives have a fitted effect of over 50% in size
How it was run: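 Cells (SH-SY5Y) attached overnight, were dosed with compound or DMSO vehicle for 30 min at 37 C, and then incubated 40 min at room temperature with acetylthiocholine and Thiolite Green; green fluorescence indexed AChE activity.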

[4] = target: Acetylcholinesterase (Homo sapiens) (UniProt P22303); assay: Acetylcholinesterase (AChE) small molecule antagonists: enzyme-based qHTS assay with human liver microsomes (AID 1347399); details: Potency: qHTS inhibition; outcome: qHTS inhibition; also: nearly all actives have a fitted effect of over 60% in size
How it was run: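 Recombinant human AChE (50 mU/mL in the enzyme mix) and human liver microsomes (0.25 mg/mL final) were preincubated with compound and NADPH (0.25 mg/mL final) for 30 min at 37 C. Acetylthiocholine/DTNB was then added; thiocholine was read colorimetrically after 10 min at room temperature.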
% is scaled to controls: 0 for no effect and ±100 for the full control effect.

Sequence of Acetylcholinesterase (Homo sapiens) (P22303 whole entry, looked up): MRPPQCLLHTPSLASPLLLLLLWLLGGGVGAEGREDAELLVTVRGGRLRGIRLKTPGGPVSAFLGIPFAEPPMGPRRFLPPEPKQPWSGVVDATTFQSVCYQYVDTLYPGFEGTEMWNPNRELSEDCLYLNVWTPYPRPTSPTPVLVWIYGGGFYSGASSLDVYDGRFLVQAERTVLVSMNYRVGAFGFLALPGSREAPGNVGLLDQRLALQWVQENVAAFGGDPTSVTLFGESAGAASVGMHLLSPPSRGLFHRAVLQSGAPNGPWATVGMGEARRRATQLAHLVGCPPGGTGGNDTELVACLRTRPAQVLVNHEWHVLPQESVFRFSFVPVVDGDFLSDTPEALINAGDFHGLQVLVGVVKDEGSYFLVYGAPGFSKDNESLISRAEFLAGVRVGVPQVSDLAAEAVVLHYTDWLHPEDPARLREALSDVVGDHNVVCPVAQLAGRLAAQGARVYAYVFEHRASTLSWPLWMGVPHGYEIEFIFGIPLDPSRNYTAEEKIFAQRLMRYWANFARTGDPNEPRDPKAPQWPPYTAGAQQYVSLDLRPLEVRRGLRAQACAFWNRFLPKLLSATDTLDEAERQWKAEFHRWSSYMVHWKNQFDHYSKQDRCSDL

O=C1c2ccccc2C(=O)c2c(Cl)cccc21
inactive: Potency [1] | Potency [2] | Potency [3] | Potency [4]

C[C@H](N)C(=O)N[C@@H](C)C(=O)NC1[C@H]2CN(c3nc4c(cc3F)c(=O)c(C(=O)O)cn4-c3ccc(F)cc3F)C[C@@H]12 (some centres undefined)
inactive: outcome [1] | outcome [2] | outcome [3] | outcome [4]

CC(=O)Nc1cccc(C)c1
inactive: Potency [1] | Potency [2] | Potency [3] | Potency [4]

CC(C)(C)C(=O)/C=C/c1ccc(Cl)cc1
inactive: Potency [1] | Potency [2] | Potency [3] | Potency [4]

CCC(=O)O[C@]1(C(=O)COC)[C@@H](C)C[C@H]2[C@@H]3CCC4=CC(=O)C=C[C@]4(C)C3(F)[C@@H](O)C[C@@]21C (some centres undefined)
inactive: Potency [1] | Potency [2] | Potency [3] | Potency [4]

CCN(CC)c1ccc(C(=C2C=CC(=[N+](CC)CC)C=C2)c2cc(S(=O)(=O)O)ccc2S(=O)(=O)[O-])cc1
inactive: Potency [1] | Potency [2] | Potency [3] | Potency [4]

CCCCN(CCCC)C(C(N)=O)c1ccc(OC)cc1 (centres undefined)
inactive: Potency [1] | Potency [2] | Potency [3] | Potency [4]

O=C(CS)OCCOC(=O)CS
inactive: Potency [1] | Potency [2] | Potency [3] | Potency [4]

CCCCCCC#CC(=O)OC
inactive: Potency [1] | Potency [2] | Potency [3] | Potency [4]

CC(=O)CC(c1ccc([N+](=O)[O-])cc1)c1c(O)c2ccccc2oc1=O (centres undefined)
inactive: Potency [1] | Potency [2] | Potency [3] | Potency [4]

CCCCN
inactive: Potency [1] | Potency [2] | Potency [3] | Potency [4]

O=C(NN1CCCC1)NS(=O)(=O)c1ccc(Cl)cc1
inactive: Potency [1] | Potency [2] | Potency [3] | Potency [4]

CC(C)CCOC(=O)CC(C)C
inactive: Potency [1] | Potency [2] | Potency [3] | Potency [4]

C=CCOc1c(Br)cc(Br)cc1Br
inactive: Potency [1] | Potency [2] | Potency [3] | Potency [4]

CCC(C)N(C)C(=O)c1cc2ccccc2c(-c2ccccc2Cl)n1 (centres undefined)
inactive: Potency [1] | Potency [2] | Potency [3] | Potency [4]

CCCCCCCCCCCCOC(C)=O
inactive: Potency [1] | Potency [2] | Potency [3] | Potency [4]

c1ccc2cc3c4ccccc4c4ccccc4c3cc2c1
inactive: Potency [1] | Potency [2] | Potency [3] | Potency [4]

O=C(C(=O)c1ccco1)c1ccco1
inactive: Potency [1] | Potency [2] | Potency [3] | Potency [4]

CC(=O)NC1(c2cccc(F)c2)CCN(CC[C@@]2(c3ccc(Cl)c(Cl)c3)CN(c3ccccc3)C(=O)CO2)CC1
inactive: Potency [1] | Potency [2] | Potency [3] | Potency [4]

CC1=CCCC(C)(C)C12CCC(C)O2 (centres undefined)
inactive: Potency [1] | Potency [2] | Potency [3] | Potency [4]

CCN(CC)CCNC(=O)COc1ccc(Cl)cc1
inactive: Potency [1] | Potency [2] | Potency [3] | Potency [4]

C1=CCC2CC=CC2C1 (centres undefined)
inactive: Potency [1] | Potency [2] | Potency [3] | Potency [4]

Nc1cnn([C@@H]2O[C@H](CO)[C@@H](O)[C@H]2O)c(=O)n1
inactive: Potency [1] | Potency [2] | Potency [3] | Potency [4]

CCCCCc1ccc(N)cc1
inactive: Potency [1] | Potency [2] | Potency [3] | Potency [4]

C=CC(=O)OCC1CCCO1 (centres undefined)
inactive: Potency [1] | Potency [2] | Potency [3] | Potency [4]

CC1=C(CC=O)C(C)(C)CCC1
inactive: Potency [1] | Potency [2] | Potency [3] | Potency [4]

CC(C)CCCC(C)CC=O (centres undefined)
inactive: Potency [1] | Potency [2] | Potency [3] | Potency [4]

CCCCCCCCCCCCCCCS(=O)(=O)Oc1ccccc1
inactive: Potency [1] | Potency [2] | Potency [3] | Potency [4]

CCCCCCCCCCCCN1CCOCC1
inactive: Potency [1] | Potency [2] | Potency [3] | Potency [4]

COC(=O)CCC(=O)O
inactive: Potency [1] | Potency [2] | Potency [3] | Potency [4]

NC(=O)CCCCC(N)=O
inactive: Potency [1] | Potency [2] | Potency [3] | Potency [4]

CCC1Nc2cc(Cl)c(S(N)(=O)=O)cc2S(=O)(=O)N1 (centres undefined)
inactive: Potency [1] | Potency [2] | Potency [3] | Potency [4]

CCCC(=O)O[C@]1(C(=O)COC(=O)CC)CC[C@H]2[C@@H]3CCC4=CC(=O)CC[C@]4(C)[C@H]3[C@@H](O)C[C@@]21C
inactive: activity, negative = inhibition [1] 0.0881% [at 23.6 µM] | activity change, negative = inhibition [2] 0.139% [at 23.6 µM] | activity change, negative = inhibition [3] 1.87% [at 23.8 µM] | activity change, negative = inhibition [4] -1.51% [at 23.6 µM]

CCOC(=S)SSC(=S)OCC
inactive: Potency [1] | Potency [2] | Potency [3] | Potency [4]

CC(C)CCC(=O)CCC(C)C
inactive: Potency [1] | Potency [2] | Potency [3] | Potency [4]

COc1ccc(-c2ccc3cc(C(=O)O)ccc3c2)cc1C12CC3CC(CC(C3)C1)C2
inactive: Potency [1] | Potency [2] | Potency [3] | Potency [4]

CC1CN(c2cc3c(cc2F)c(=O)c(C(=O)O)cn3-c2ccc(F)cc2F)CCN1 (centres undefined)
inactive: activity, negative = inhibition [1] 1.81% [at 10.5 µM] | activity change, negative = inhibition [2] 0.0761% [at 10.5 µM] | activity change, negative = inhibition [3] 3.28% [at 10.5 µM] | activity change, negative = inhibition [4] 5% [at 10.5 µM]

O=c1[nH]ncc2ccccc12
inactive: Potency [1] | Potency [2] | Potency [3] | Potency [4]

C=CCc1ccccc1OCC(O)CNC(C)C (centres undefined)
inactive: Potency [1] | Potency [2] | Potency [3] | Potency [4]

CCOC(=O)c1ccc(O)c(O)c1
inactive: Potency [1] | Potency [2] | Potency [3] | Potency [4]

CCN(CC)CCc1nc(-c2ccccc2)no1
inactive: Potency [1] | Potency [2] | Potency [3] | Potency [4]
